Wnt act: activators of Wnt/beta-catenin signaling. AID 743398. hit rate 1.2% among 300,000. Wnt/beta-catenin reporter cell assay, activator, plate reader. activation, % at 9.35 µM; in the data active = activation above about 30%, passing the limit was not always enough; inconclusive = no clear call, values can overlap the other calls;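 also: 0% = neutral control wells and 100% = positive control wells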
DAX1 inh: blocks DAX1 repression of SF-1 activated StAR promoter; HEK293T StAR-luciferase reporter, SF-1/DAX-1 repression relief; inhibition, % at 6.8 µM; hit rate 1.1% among 370,000; AID 652010;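 active = inhibition above the mean over all tested compounds plus 3 SD, cut at about 3.6% in these data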;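 also: 0% = DAX-1 cells with DMSO and 100% = cells lacking DAX-1 with DMSO; higher inhibition means more luminescence from relief of DAX-1 repression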
hgDAF-12 ag: agonists of H. glycines DAF-12 nuclear receptor. HEK293 GAL4-hgDAF12 UAS-luciferase reporter, agonist luminescence; normalized to butyrate control. activation, % at 6.8 µM. hit rate 1.8% among 370,000;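 active = activation above a cutoff set at the mean of all screened compounds plus 3 SD, cut at about 10% in these data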;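 also: 0% = DMSO wells and 100% = sodium butyrate wells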
hcDAF-12 act: activators of H. contortus DAF-12 nuclear receptor. HEK293 hcDAF-12 lit1-tk-luc reporter, luminescence; 0% DMSO, 100% Δ7-dafachronic acid. activation, % at 6.8 µM. hit rate 1.4% among 370,000. AID 652067;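 active = activation above the mean of all tested compounds plus 3 SD, cut at about 5.5% in these data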;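 also: 100% = response to 3 µM Δ7-dafachronic acid high control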
esBAF inh: SWI/SNF esBAF complex inhibition. mouse ES cells, Bmi1-luciferase knock-in reporter, 24 h; 100% = twice the neutral-well signal. hit rate 2% among 350,000. reporter increase, % at 12.5 µM; in the data active = activation above about 40%; inconclusive = no clear call, values can overlap the other calls;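 also: 0% = median of the plate's neutral control wells and 100% = double that signal; a rise in the Bmi1 reporter signal indicates esBAF inhibition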
ssDAF12 agonist: S. stercoralis DAF-12 activation, primary screen; HEK293 ssDAF-12/GRIP1 lit1-tk-luc reporter, luminescence; % of 3 µM dafachronic acid response; hit rate 1% among 370,000; activation, % at 6.8 µM; AID 652126;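 active = activation above the mean over all tested compounds plus 3 SD, cut at about 0.9% in these data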;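 also: 0% = DMSO-only wells and 100% = 3 µM delta7-dafachronic acid wells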
* hit, by the source's call; ? = inconclusive; . = no result given. Sampled rows, rich in hits. Any-hit rate of the full collection: about 4.2%.

SMILES	Wnt act	DAX1 inh	hgDAF-12 ag	hcDAF-12 act	esBAF inh	ssDAF12 agonist
CCc1ccc(C(=O)Nc2cc(C)on2)o1	9	1	8	1	51*	0
CN1CCN(C(=O)C[C@@H]2C[C@@H]3c4cc(NC(=O)NC5CCCC5)ccc4O[C@@H]3[C@@H](CO)O2)CC1	.	.	.	.	0	.
CCNC(=O)C[C@H]1C=C[C@H](NC(=O)NC2CCCCC2)[C@H](CO)O1	.	.	.	.	2	.
Cc1ccc(NC(=O)N2C(=O)C3(OCCO3)c3ccccc32)cc1	.	1	9	2	58*	0
COc1ccc(-c2nnc(SCc3ccccc3F)o2)cc1	.	4.4*	12*	6.4*	.	1
Cc1ccc(C2=NNC(c3ccc(Cl)cc3)=Nc3ccccc32)o1	.	0	-1	2	6	-1
COc1ccc(-c2c(C(=O)c3ccccc3)[nH]c(N)c2C(=O)NCCc2c[nH]c3ccccc23)cc1	-2	0	12*	0	.	0
C[C@@H]1CN([C@@H](C)CO)C(=O)c2cc(C#CCN(C)C)cnc2O[C@@H]1CN(C)C(=O)Nc1cccc(F)c1	.	.	.	.	-8	.
CC1=NN(C(N)=S)C(=O)C1N=Nc1ccc(O)cc1 (stereo unspecified)	3	0	-2	-1	23	-2
CCCNC(=O)Nc1ccc2c(c1)OC[C@@H](C)N(C(=O)CC)C[C@@H](C)[C@@H](OC)CN(C)C2=O	.	.	.	.	-1	.
CCCCc1ccc(NC(=O)Nc2cccnc2)cc1	12	2	2	1	51*	-1
CCn1c(SCC(=O)Nc2ccc3c(c2)oc2ccccc23)nnc1-c1ccc(N)cc1	4	-2	0	0	38	-1
Cc1nc(-c2ccccc2Cl)sc1C(=O)/C=C/N(C)C	7	0	2	0	59*	-2
COc1ncnc2sc(-c3ccccc3)cc12	.	2	7	4	50*	0
O=C(N[C@H]1CC[C@H](CCNS(=O)(=O)c2ccccc2)O[C@H]1CO)c1cccnc1	.	.	.	.	-7	.
C[C@@H]1CCCCO[C@@H](CN(C)C(=O)Nc2ccccc2)[C@@H](C)CN([C@H](C)CO)C(=O)c2cc(NC(=O)c3ccccc3)ccc2O1	.	.	.	.	-5	.
COc1ccc(/C=C/C(=O)Nc2cc(C)nn2-c2nc3ccccc3n2Cc2cccc([N+](=O)[O-])c2)cc1	1	2	3	4	.	1.0*
Cc1nnc(SCC(=O)NNC(=O)c2ccccc2)n1Cc1ccccc1	0	0	4	-1	4	-2
N/C(Cc1cccs1)=N\OC(=O)COc1ccc(Cl)cc1Cl	.	2	13*	4	71*	-1
CN1CCN(C(=O)C[C@H]2CC[C@H]3[C@@H](COC[C@H](O)CN3Cc3ccc4c(c3)OCO4)O2)CC1	.	.	.	.	-5	.
COc1ccc(-c2nc3c4ccccc4ccn3c2Cc2cccc(Cl)c2)cc1OC	0	-1	4	5	4	1.1*
N/C(=N\OC(=O)Cc1ccccc1[N+](=O)[O-])c1cccc(Br)c1	37*	0	1	1	3	-1
C#CCn1cnc2c(cnn2-c2ccc(C)c(C)c2)c1=O	.	1	6	3	66*	0
CS(=O)(=O)N1CCN(c2ccc(NC(=O)c3ccc(Br)o3)cc2)CC1	57*	3	7	1	29	0
Cc1ccccc1CNC(=O)Cc1ccccc1[N+](=O)[O-]	25	2	5	4	42*	1
SMILES	Wnt act	DAX1 inh	hgDAF-12 ag	hcDAF-12 act	esBAF inh	ssDAF12 agonist
O=C(CCc1nnc(Cc2ccc(-c3ccccc3)cc2)o1)N1CCCC1	-1	0	-1	-2	.	-2
Cc1ccc(C)c(NC(=O)CSc2nnc(-c3cc(C)[nH]n3)n2N)c1	3	0	1	0	-5	-1
O=C(O)C[C@H]1C[C@@H]2c3cc(NC(=O)c4ccc5c(c4)OCO5)ccc3O[C@@H]2[C@H](CO)O1	.	.	.	.	-2	.
C[C@H]1CN([C@@H](C)CO)C(=O)c2cc(NC(=O)CCCCCC(=O)Nc3ccccc3N)ccc2O[C@H]1CN(C)Cc1ccncc1	.	.	.	.	3	.
CCCc1nc2oc3c(NCC(C)O)ncnc3c2c2c1CCCC2 (stereo unspecified)	38*	-1	-1	-2	.	-1
O=C(O)CCSc1nc2ccccc2n1-c1ccccc1	1	1	0	6.0*	-2	-1
N#Cc1ccc(Cl)cc1NC(=O)CN1C(=O)C(=O)N(CCC2=CCCCC2)C1=O	-2	0	2	4	1	1.2*
O=C(COC(=O)c1cc(Cl)nc(Cl)c1)NCCc1ccc(F)cc1	-1	-2	3	6	-9	1.6*
N#Cc1ccc(/C=C\c2nccc3c2[nH]c2ccccc23)cc1	-5	-2	3	4	.	0
CCOC(=O)c1ccc(NS(=O)C23CC4CC(CC(C4)C2)C3)cc1 (stereo unspecified)	.	0	2	2	64*	0
C[C@@H]1CN([C@H](C)CO)C(=O)c2cc(/C=C/c3ccccc3)cnc2O[C@@H]1CN(C)S(=O)(=O)c1cn(C)cn1	.	.	.	.	-4	.
Cc1nc(N)sc1-c1csc(N(C)c2ccc(O)cc2)n1	-3	-1	0	-1	43*	-2
O=C(Nc1ccccc1)Nc1ncc([N+](=O)[O-])s1	5	3.7*	5	5	-74	0
Fc1cc(Br)ccc1COc1ccc(-c2nnco2)cc1	22	-1	9	0	55*	0
CN1CCN(C(c2ccccn2)c2cc(Cl)c3cccnc3c2O)CC1 (stereo unspecified)	58*	0	-3	4	5	0
C[C@@H]1CCCCO[C@@H](CN(C)C(=O)Cc2ccccc2)[C@@H](C)CN([C@H](C)CO)C(=O)c2cc(NC(=O)Nc3ccccc3)ccc2O1	.	.	.	.	0	.
COc1cccc(S(=O)(=O)N[C@@H]2CC[C@H](CC(=O)NCc3ccccc3)O[C@@H]2CO)c1	.	.	.	.	7	.
C[C@@H]1CN([C@H](C)CO)C(=O)c2cc(NC(=O)Nc3ccc(F)cc3)ccc2O[C@H]1CN(C)Cc1ccc(C(F)(F)F)cc1	.	.	.	.	5	.
Cc1ccc(OCCn2c(=O)oc3ccc(C)cc32)cc1	2	0	-2	-1	20	-1
CN(C)S(=O)(=O)c1ccc(NC(=O)CN2CCCC2c2ccc3c(c2)OCCCO3)cc1 (stereo unspecified)	-5	1	-3	-3	-10	-2
CC(=O)Nc1cccc(NC(=O)COC(=O)CO/N=C(\C)c2ccc3c(c2)OCO3)c1	0	2	-2	0	10	-1
CCN1[C@@H]2c3ccc(-c4ccccc4OC)c(=O)n3C[C@H]1[C@H](CO)[C@H]2C(=O)N[C@@H](C)c1ccccc1	.	.	.	.	-4	.
CN1CCN(C(=O)[C@@H]2[C@@H](CO)[C@@H]3Cn4c(ccc(-c5cccnc5)c4=O)[C@@H]3N2CC2CC2)CC1	.	.	.	.	1	.
